# Shown are actives, neighbours in structure and some others; about 2.6% of the full set was active somewhere.
# S1P1 ag = activates the human S1P1 receptor; S1P1 agonist cell-based reporter assay; activation, % at 4.5 µM; hit rate 1.5% among 16,000; in the data active = activation above about 80%
# TLR4 MyD88 blk = inhibitors of human TLR4-MyD88 binding. hit rate 0.06% among 16,000. Cell-based TLR4-MyD88 binding inhibition assay. inhibition, % at 10 µM. O00206; in the data active = inhibition above about 45%
# KOR antag MB = antagonists of human kappa opioid receptor OPRK1, Maybridge library. P41145. OPRK1 cells, antagonist mode, fluorescence readout. inhibition, % at 9 µM. hit rate 0.4% among 16,000. AID 652031; in the data active = inhibition above about 50%
# PME-1 Maybr inh = inhibitors of human PME-1 in Maybridge library | hit rate 0.5% among 16,000 | recombinant PME-1, FP-Rh probe fluorescence polarization | Q9Y570 | inhibition, % at 9 µM; in the data active = inhibition above about 30%
# NOTCH ag = agonists of NOTCH signaling | NOTCH signaling luciferase reporter cells, luminescence | activation, % at 2.5 µM | hit rate 0.4% among 15,000 | AID 434982; in the data active = activation above about 2.2%
# Numbers without * were called inactive; x = no result given.
SMILES,S1P1 ag,TLR4 MyD88 blk,KOR antag MB,PME-1 Maybr inh,NOTCH ag
COc1ccc(C(=O)N/N=C(/C(=O)O)c2ccccc2)cc1,-10.9,5.2,8.6,-1.4,0.0
NC(=S)c1cccc(-n2cccc2)c1,4.6,2.9,13.1,0.2,-0.5
CCOC(=O)c1sc(-c2ccccc2)nc1C,97.1*,16.0,-11.3,-2.2,-0.5
CC(=O)c1cc([N+](=O)[O-])c(SCc2ccc(Cl)cc2)s1,60.6,-13.8,0.4,31.9*,-0.5
Cc1c(C(=O)CC#N)sc2ccc(Cl)cc12,-8.1,3.9,-3.6,0.0,0.7
CNc1nnc(SCc2csc3ccccc23)s1,118.1*,13.4,2.3,-2.8,x
CCOC(=O)C1CCN(C(=O)Nc2c(-c3ccccc3)noc2C)CC1,-6.4,-1.9,-1.0,-1.5,2.7*
Cc1cc(C(=O)N/N=C/c2cc(Br)c(O)c(Br)c2)no1,13.1,4.3,2.2,-1.9,-0.1
C=CCn1c(-c2cnn(-c3ccccc3)c2N)n[nH]c1=S,-12.8,-1.6,-1.0,1.4,-0.4
CC(=O)c1sc(-c2ccsc2)nc1C,-6.2,-1.3,-0.5,-1.2,-0.4
Clc1ccc(-c2csc(Nc3ccccc3)n2)cc1,13.7,3.3,-10.6,3.0,0.8
OC1(C(F)(F)F)CC(c2cc3ccccc3o2)=NN1 (configuration not stated),-6.4,-8.7,14.5,5.9,-0.1
C=CCC1(Nc2ccc3ccccc3c2)CCCCC1,-12.7,2.8,-3.9,-0.1,-0.4
CSc1sc(C(=O)NC(=O)Nc2ccc(Cl)cc2)c2c1-c1nocc1CC2,108.5*,-3.2,68.1*,8.3,1.4
O=C(c1cccs1)n1nccc1-c1cccs1,1.4,-10.0,8.9,-3.1,-0.7
Cc1cc(/C=N\NC(N)=S)c2c(C)ccc(C(C)C)cc1-2,-12.2,6.6,1.5,5.9,0.1
Cc1nc2cc(-c3ccccc3)nn2c(C)c1Sc1nccc(-c2cccnc2)n1,-17.1,1.9,-10.9,8.1,x
N=C(N)SCc1csc2ccccc12,19.7,-11.0,-4.8,3.2,2.4*
NC(=O)c1csc(-c2cccnc2)n1,35.6,0.3,9.7,7.8,-0.5
CCOc1ccsc1C(=O)NNC(=O)c1ccc([N+](=O)[O-])cc1,3.3,-2.6,-6.1,-1.4,0.1
CSc1nccc(-c2ccc(S(=O)(=O)Nc3cc(C(F)(F)F)cc(C(F)(F)F)c3)s2)n1,87.5*,-6.8,14.8,-2.7,0.3
CCc1cc(C(=O)c2ccc(OC)cc2)c(N)s1,9.5,5.4,-15.2,1.2,0.1
COc1cc(Sc2ccc(Cl)cc2)ccc1[N+](=O)[O-],6.8,2.6,-4.8,-0.3,0.2
FC(F)(F)c1cccc(-c2noc(-c3ccc(-c4cccs4)s3)n2)c1,20.1,5.5,6.8,1.5,0.8
CC(=O)c1sc2nc(-c3cccs3)cc(C(F)(F)F)c2c1N,12.4,22.0,88.6*,5.2,-0.2
SMILES,S1P1 ag,TLR4 MyD88 blk,KOR antag MB,PME-1 Maybr inh,NOTCH ag
CNc1ccc(Cl)cc1C(=O)NC1CC(C)CC(C)(C)C1 (configuration not stated),-5.0,-6.8,-13.1,1.1,2.6*
Cc1cc(-c2nnc(-c3cccc(C(F)(F)F)c3)o2)no1,80.0*,-1.5,17.5,1.1,0.4
N#C/C(=C\c1cccs1)C(=O)N1CCOCC1,99.5*,3.6,12.4,-0.8,x
CCOC(=O)C1CCN(C(=O)c2sc(-c3ccccc3)nc2C)CC1,4.7,0.7,3.8,0.4,0.3
CC(=O)Oc1ccc(OC(C)=O)c2c1C(=O)c1ccccc1C2=O,17.2,-0.1,28.1,84.9*,0.2
COC(=O)CO/N=C/c1ccc(Cl)cc1Cl,13.7,0.1,8.3,-2.4,0.8
O=C1NCCN1CCNS(=O)(=O)c1ccc2c(c1)CCO2,-8.0,4.0,3.6,0.3,-0.7
O=C(/C(=C\c1ccccc1)n1ccnc1)c1ccccc1OCc1ccccc1,120.9*,-1.2,-9.7,6.7,x
NC(=O)N/N=C/c1ccc(-c2cc(C(F)(F)F)cc(C(F)(F)F)c2)s1,97.5*,7.2,3.7,-1.3,-0.4
CCC(=O)Nc1cc(F)ccc1C,-20.8,-7.3,9.9,1.7,-0.1
Cc1onc(-c2ccccc2)c1CNS(=O)(=O)c1cnn(-c2ccccc2)c1C,7.6,3.7,106.3*,-6.0,-1.1
CSc1nnc(SCC(=O)N2CCC(C(F)(F)F)CC2)s1,-13.0,-6.1,-1.7,-3.9,2.7*
COc1ccc([N+](=O)[O-])c(S(=O)(=O)c2ccc(Cl)cc2)n1,104.0*,-8.0,81.6*,2.9,-1.3

# Assay outcomes (PubChem)
